Screening results from PubChem.
The sample as a whole holds a higher share of hits than the screen did.
Pf apPOL inh – Pf-apPOL inhibitors, biochemical, fluorescence. Plasmodium falciparum apicoplast DNA polymerase (apPOL). actives 0.25% (n = 210,000). inhibition, % at 10 µM. Recombinant Pf-apPOL, molecular beacon fluorescence, 1.5 h
mHTT CaM bind – mutant huntingtin-calmodulin interaction inhibitors – biochemical, AlphaScreen, primary screen. actives 3.6% (n = 190,000). P42858. AlphaScreen His-mHTT/GST-CaM binding, luminescence. inhibition, % at 15 µM. AID 1671202, 2021;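 note: 0% = both proteins with DMSO and 100% = one protein alone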
* hit, by the source's call; i = inactive; x = no result given. Cut-off read from the data, not from the text of the source: active = inhibition above about 50%; inactive = the rest.

SMILES	Pf apPOL inh	mHTT CaM bind
COCC(=O)N1CCc2c(c(C(=O)NCc3ccc(F)cc3)nn2C)C1	-9	-2
COc1ccc(Nc2c(Cl)cc(OC)cc2Cl)cc1	-5	x
CSc1cccc(NC(=O)C2CCN(S(=O)(=O)c3ccccc3)CC2)c1	-3	-7
CC(=O)C1=C(O)C(=O)N(c2ccccn2)C1c1ccc(Br)cc1 (stereo not given)	8	6
Cc1cccc(-n2cnc3cc(C(=O)NC4CCCC4)ccc32)c1	4	10
C(#Cc1ccccc1)CN1CCN(CC#Cc2ccccc2)CC1	-1	16
CC1=NOC(=O)/C1=C/c1ccccc1OCc1ccccc1F	-1	20
O=c1[nH]c2ccccc2nc1CN1CCN(c2ccccc2Cl)CC1	2	25
Cc1ccc(NC(=O)C/C(N)=N/OC(=O)c2ccccc2Cl)cc1	-6	i
COc1ccc(-c2csc(=Nc3ccccc3)n2CCO)cc1F	-3	53*
O=C(CN(Cc1ccccc1Cl)S(=O)(=O)c1ccc(Cl)cc1)NCc1ccccn1	0	0
Cc1ccc2ccc(C(Nc3ccccn3)c3cccnc3)c(O)c2n1 (stereo not given)	-6	73*
COc1ccc(N2CC(c3nnc(NC(=O)c4ccc(C)cc4)o3)CC2=O)cc1 (stereo not given)	-1	50*
COc1cccc(CN2CCc3c(cc(C(=O)Nc4ccccc4OC)n3C)C2)c1	4	88*
CC(C(=O)NCc1ccccn1)N1CCN(c2ccccc2Cl)CC1 (stereo not given)	-24	75*
O=C1OCCN1C(=O)[C@H]1[C@H](c2ccc(F)cc2)C(c2ccc(F)cc2)=NN1c1ccccc1	1	24
CC1=NN(c2nc3ccccc3s2)C(=O)/C1=C(\C)N(C)C	2	9
Cn1nc(C(=O)NCc2ccccc2)c2c1CCN(C(=O)c1cccc(Cl)c1)C2	-11	81*
CC(=O)Oc1ccc2c(c1)Oc1cc(OC(C)=O)ccc1C21OC(=O)c2ccccc21	6	87*
COc1ccc(NC(=O)CC2Sc3ccc(C(F)(F)F)cc3NC2=O)c([N+](=O)[O-])c1 (stereo not given)	-5	-3
O=C(c1cn(-c2cccc(F)c2)nn1)N1CCCCCC1	-2	-8
O=C1CC(C(=O)N2CCN(Cc3ccccc3)CC2)CN1CCc1c[nH]c2ccc(F)cc12 (stereo not given)	-3	55*
COc1ccccc1C1=NN(C(=O)CN2CCCC2)C(c2ccc(C)cc2)C1 (stereo not given)	-5	43
CC(C)Oc1cccc(C(=O)N2CCCC2)c1	-4	-2
O=C(NCCc1cccs1)C1CCc2sc(C(=O)N3CCCCCC3)cc2C1 (stereo not given)	1	1
SMILES	Pf apPOL inh	mHTT CaM bind
COc1ccc(OC)c(NC(=O)N2CCCC2c2ccccc2C)c1 (stereo not given)	-4	19
COc1ccc(N2C(=O)C3CCCN3C2c2ccc(Cl)cc2)cc1Cl (stereo not given)	-3	2
COc1cc(C=Nc2ccc(Nc3ccccc3)cc2)c([N+](=O)[O-])cc1OC	0	96*
COc1cc(OC)cc(C(=O)N2CCC(c3noc(-c4ccccc4OC)n3)CC2)c1	-2	8
Cc1nc2c(c(=O)n1CC(=O)NCc1ccccc1)CCN(Cc1ccccc1)C2	-5	-11
CC(=O)Nc1ccc(-c2noc(C3CCCN(C(=O)c4cccc5[nH]ccc45)C3)n2)cc1 (stereo not given)	-1	9
CN(C)c1ccc(CN2CCCC2c2nc(-c3cccnc3)no2)cc1 (stereo not given)	-2	56*
COCCNS(=O)(=O)c1cc(Cl)ccc1Cl	24	-7
CCOc1ccccc1NC(=O)CN(c1ccc(F)cc1)S(C)(=O)=O	66*	-4
Cc1cccc(C)c1NC1=NC(=S)N(c2cccc(O)c2)C12CCC(C(C)(C)C)CC2 (stereo not given)	-117	56*
Cc1[nH]c2ccccc2c1SCCNC(=O)C(C)(C)Oc1ccc(Cl)cc1	1	98*
Cc1sc(N)nc1-c1c[nH]c2ccccc12	-12	94*
CC(=NC(C)(C)C)C1=C(O)CC(C)(C)CC1=O	-11	-11
CC(C)(C)n1nc2c(c1NC(=O)c1ccco1)CS(=O)C2 (stereo not given)	6	2
Oc1oc(-c2ccc(Cl)cc2)nc1C=Nc1ccc(Cl)cn1	62*	-1
Cc1ccc(CCNC(=O)CN2N=C(c3ccc(Cl)cc3)CCC2=O)cc1	-13	65*
O=c1c(S(=O)(=O)N2CCCC2)cccn1Cc1nc(-c2ccccn2)no1	-8	-5
O=C(CSc1nnc(-c2ccco2)c(-c2ccco2)n1)Nc1ccc(Cl)cc1	1	99*
CCCCN1C(=O)CN(C2CCCCC2)C(=O)C1c1ccc(OCCC)c(OC)c1 (stereo not given)	-10	53*
COc1cccc(N2CC(C(=O)O)CC2=O)c1 (stereo not given)	-1	-4
COc1ccccc1NC(=O)c1c(NC(=O)c2ccco2)sc2c1CCCC2	1	-2
O=C(NCCn1ccc2ccccc21)c1c(F)cccc1F	0	-2
OCCCNc1ncnc2c1c(-c1ccccc1)cn2-c1ccc(F)cc1	0	45
Fc1ccccc1-c1nc(-c2cccc(-c3ccn[nH]3)c2)no1	2	9
O=C(CC12CC3CC(C1)CC(c1ccccc1)(C3)C2)NCCN1CCOCC1	-14	26
SMILES	Pf apPOL inh	mHTT CaM bind
CN1C(=CC=C2C(=O)Oc3ccccc3C2=O)C(C)(C)c2ccccc21	i	-7
O=C(O)c1cc(N2C(=O)C3C4C=CC(C5CC45)C3C2=O)ccc1Cl (stereo not given)	63*	4
O=C1C(Br)=CC(=NS(=O)(=O)c2ccccc2)C=C1Br	-2	100*
O=C(c1cc(F)ccc1F)N1CCCCC1CCN1CCOCC1 (stereo not given)	-6	-3
O=C(NCCc1csc(C2CCN(C(=O)c3cccs3)CC2)n1)C1CCC1	-5	-5
COc1ccc2[nH]c3c(c2c1)CC(C)NC3=O (stereo not given)	-3	1
Cc1nc(C(=O)NCc2ccc(N3CCCC3)cc2)c(C)n1C1CCN(C)CC1	1	55*
Cc1nc(N)[nH]c(=O)c1Oc1ccccc1	-2	-2
CCOC(=O)c1nc(N2CCCC2)c2oc3ccccc3c2n1	-4	2
CC(C)c1ccc(C=C2Oc3c(ccc(O)c3CN(C)C)C2=O)cc1	-40	21
Cc1cccc(N2CCN(C(=O)c3ccc4c(=O)n5c(nc4c3)SCC5)CC2)c1C	-8	2
O=C1NC(=Nc2ccccc2Cl)S/C1=C\c1cccc([N+](=O)[O-])c1O	6	44
O=C(c1ccco1)N1CCCC2(CC(c3ccccc3)=CO2)C1 (stereo not given)	-2	38
CC(=O)Nc1ccc(N2C(=O)c3ccccc3CC2(C)C(=O)NCc2ccccc2C)cc1 (stereo not given)	0	11
O=C1NC(=O)C(=Cc2cn(CCOc3ccccc3)c3ccccc23)C(=O)N1	-52	33
